Experimental data from the OligoGym collection.

target: SLC29A3; experiment: pooled miR-30 sensor sort-seq; sequence = guide strand; settings: shRNA
Note: reference of the scale not given here.

Question: TTGCATCTCGCTGTCAGCTGGA was tested. Which sensor-assay potency score (higher = more potent) did it give?
Answer: 0.563

Question: For TTGCGGAGTTTGAACATCCAGT, which sensor-assay potency score (higher = more potent) is on record?
Answer: -0.979

Question: Which sensor-assay potency score (higher = more potent) does the source give for TATTTCTTCTTCAACTGTCTCA here?
Answer: 0.0304

Question: Which sensor-assay potency score (higher = more potent) does the source give for TTGAACATCCAGTACTCCTTGG here?
Answer: -0.255

Question: How did the sensor-assay potency score (higher = more potent) turn out when TTTGTAATAACTCTAGGGCGAA was run?
Answer: -1.16

Question: Which sensor-assay potency score (higher = more potent) does the source give for TTGAACTGTGCTGAAAGTCGTC here?
Answer: 0.651

Question: For TTTGCTTGCATCTCGCTGTCAG, which sensor-assay potency score (higher = more potent) is on record?
Answer: 0.244

Question: For TTTGAACATCCAGTACTCCTTG, which sensor-assay potency score (higher = more potent) is on record?
Answer: 0.313

Question: With TTGCTTGCATCTCGCTGTCAGC as the sequence, how does the sensor-assay potency score (higher = more potent) read?
Answer: -1.44
